Screening data (PubChem BioAssay)
In the library only some 1.7% were active in any assay of this set; here they are far more common.
LYP act – LYP phosphatase activators, primary screen, biochemical, DiFMUP fluorescence, 2 µM. recombinant LYP; 0 = plate median, 100 = signal doubled. activation, % at 2 µM. hit rate 0.11% among 96,000;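 active = activation at 2 µM above a set limit, the mean plus 5 SD, cut at about 37% in these data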
Target sequence (Q9Y2R2 whole entry, looked up): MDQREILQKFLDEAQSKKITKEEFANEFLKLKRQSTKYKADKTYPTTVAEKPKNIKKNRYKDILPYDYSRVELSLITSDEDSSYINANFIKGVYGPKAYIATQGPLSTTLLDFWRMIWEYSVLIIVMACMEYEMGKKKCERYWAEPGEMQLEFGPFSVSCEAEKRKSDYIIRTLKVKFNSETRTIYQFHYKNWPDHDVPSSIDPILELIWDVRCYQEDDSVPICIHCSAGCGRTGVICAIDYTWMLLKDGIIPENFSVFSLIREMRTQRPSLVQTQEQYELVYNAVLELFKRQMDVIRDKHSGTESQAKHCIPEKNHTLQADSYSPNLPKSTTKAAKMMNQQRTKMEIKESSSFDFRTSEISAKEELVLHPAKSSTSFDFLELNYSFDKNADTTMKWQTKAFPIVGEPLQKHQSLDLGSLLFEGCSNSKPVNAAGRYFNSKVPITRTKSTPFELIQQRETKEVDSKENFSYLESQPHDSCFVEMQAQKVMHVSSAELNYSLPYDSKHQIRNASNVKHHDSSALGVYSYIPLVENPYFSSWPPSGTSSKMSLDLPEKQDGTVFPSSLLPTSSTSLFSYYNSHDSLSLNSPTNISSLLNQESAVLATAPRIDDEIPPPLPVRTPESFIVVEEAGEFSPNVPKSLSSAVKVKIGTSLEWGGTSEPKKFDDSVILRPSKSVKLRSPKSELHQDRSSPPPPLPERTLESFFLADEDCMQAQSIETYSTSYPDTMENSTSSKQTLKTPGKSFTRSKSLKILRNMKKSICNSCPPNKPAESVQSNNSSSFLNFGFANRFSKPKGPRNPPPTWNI
Measles CPE – compounds protecting cells from measles virus cytopathic effect, primary screen, measles RdRp inhibitor project, single point, MLSMR library, absorbance. Measles virus-infected cells, CPE protection. protection (pct of control), % at 4 µM. hit rate 1.5% among 140,000; in the data active = protection mostly above about 24%, no sharp cut-off; inactive = mostly below about 26%
LYP inh 2 – PTPN22 phosphatase inhibitors, primary screen, biochemical, DiFMUP fluorescence, 2 µM; hit rate 0.21% among 96,000; recombinant LYP catalytic domain; inhibition, % at 2 µM; Tyrosine-protein phosphatase non-receptor type 22 (Homo sapiens), Q9Y2R2;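 active = inhibition at 2 µM at or above a set limit, the screen mean plus 3 SD, cut at about 24% in these data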;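 note: 0% = DMSO with enzyme and 100% = enzyme fully blocked by orthovanadate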
Numbers without * were called inactive; x = no result given.

SMILES	LYP act	Measles CPE	LYP inh 2
CN1/C(=C\C(=O)Nc2cccc(Cl)c2)C(C)(C)c2ccccc21	x	14.9	x
CCNC(=O)C1CC(=O)N(Cc2ccc(F)cc2)C(=Nc2ccc(OC)cc2)S1 (stereo not given)	-8.1	12.9	6.2
COCCCNC(=S)NNC(=O)Cn1nc(C)c(Br)c1C	x	17.8	x
CC1(C)CC(=O)C(/C=N/n2c(C(F)(F)F)nc3ccccc3c2=O)=C(O)C1	6.0	9.3	-5.5
Cc1cccc(CN2CCc3c(OCC(=O)N4CCCc5ccccc54)cccc3C2=O)c1	x	3.2	x
CCN(CC)c1ncnc2c1ncn2Cc1c(Cl)cccc1Cl	4.0	2.9	-3.0
C=CCNCC#CCOc1ccc(OC)cc1	-9.6	6.7	9.5
Cc1noc(C)c1COC(=O)CCOc1ccccc1	6.2	14.9	-9.5
Cc1cc(C)n(C(=O)C(C)N2C(=O)c3ccccc3C2=O)n1 (stereo not given)	x	38.6*	x
COc1cccc(C2NC(C)(C(=O)O)C3C(=O)N(C(C)C)C(=O)C23)c1O (stereo not given)	10.4	29.4*	-10.4
CCCCn1c(SCC(=O)Nc2cc(C)on2)nnc1-c1ccco1	1.6	1.9	-2.6
CCS(=O)(=O)c1ccc2oc(SCC(=O)NC3CCCC(C)C3C)nc2c1 (stereo not given)	7.6	18.7*	-11.4
CC(NS(=O)(=O)c1ccccc1)C(c1cccs1)N1CCN(c2ccccc2)CC1 (stereo not given)	-7.5	2.2	5.4
C=CCn1c(SCC)nc2sc3c(c2c1=O)CCc1ccccc1-3	-12.6	0.5	17.0
O=C(CSc1nnc(-c2c[nH]c3ccccc23)o1)N1CCCCC1	-2.9	5.3	0.9
Cc1ccc(S(=O)(=O)N/N=C2/CC(c3ccccc3)Oc3ccccc32)cc1 (stereo not given)	6.7	23.7	-3.6
CC(C)CC(c1nnnn1C1CCCCC1)N1CCN(c2ncccn2)CC1 (stereo not given)	2.9	4.2	-3.7
COc1ccc(C2=NN(C(=O)c3cccc([N+](=O)[O-])c3)C(c3cccc([N+](=O)[O-])c3)C2)cc1 (stereo not given)	-3.8	5.4	8.1
S=C(NCCC(c1ccccc1)c1ccccc1)Nc1ccc(Cl)cc1	-0.8	47.6*	4.5
CC1(C)NC(=O)N(CC(O)COc2cc3ccccc3cc2C(=O)N2CCCCC2)C1=O (stereo not given)	-6.5	2.2	4.3
Cc1cccc(NC(=S)NNC(=O)c2cc3c(s2)CCC(C)C3)c1C (stereo not given)	x	8.7	x
COCc1nnc(NC(=O)CSc2ccccc2)s1	14.9	4.0	-16.3
CC(=O)NC(CCS(C)(=O)=O)C(=O)Nc1ccc(C)c(F)c1 (stereo not given)	2.8	57.0*	-4.9
Cc1ccc(S(=O)(=O)N2CCCN(c3nc4cc(C)ccc4cc3C#N)CC2)cc1	-1.9	21.1	2.3
O=C(COc1ccccc1)n1nc(-c2ccc(Cl)cc2)nc1NCc1ccco1	11.4	39.9*	-14.8
SMILES	LYP act	Measles CPE	LYP inh 2
Cc1cccc2sc(NC(=O)Cn3cccc3)nc12	-7.3	76.8*	6.3
NC(=O)C1C(c2ccccc2)=C1c1ccccc1	-13.8	56.8*	11.6
OC[C@H]1O[C@@H](n2cnc3c(NC4CCCC4)ncnc32)[C@H](O)[C@@H]1O	x	13.0	x
COc1ccccc1NC(=O)c1ccc(NC(=O)COC(=O)C2(C)CC2(Cl)Cl)cc1 (stereo not given)	x	22.5	x
COc1ccc(-n2c(=O)c3c4c(sc3n3c(C)nnc23)CC(C)CC4)cc1 (stereo not given)	1.6	x	-7.5
Nc1ccc(-n2nnnc2CN2CCOCC2)cc1	x	43.1*	x
Cc1nnc(Sc2nc3ccccc3o2)c2ccccc12	-7.3	26.4*	7.2
Cc1ccc(-c2nc(C3CCCN(S(=O)(=O)c4ccc(C(C)(C)C)cc4)C3)no2)cc1 (stereo not given)	1.0	11.2	-3.4
CCOC(=O)c1cc(NC(=O)N(C(C)C)C(C)C)c(C)nc1C	2.0	8.2	-4.6
CCCOc1ccccc1N1C(=O)CC(N2CCOCC2)C1=O (stereo not given)	3.4	35.6	-5.7
COc1ccc(C)cc1S(=O)(=O)N(CC(=O)Nc1cccc([N+](=O)[O-])c1)c1ccc(C)c(C)c1	x	49.5*	x
COc1ccc(CNC(=S)Nc2cccc(C)c2)cc1	0.0	39.6*	1.0
CN1CCC(=NNC(=O)CSCc2ccccc2)CC1	2.7	14.1	0.3
COc1cccc(NC(=O)COC(=O)c2ccc(S(=O)(=O)NCc3ccco3)cc2)c1	5.6	0.8	-7.3
CCOC(=O)c1sc(NC(C)=O)nc1-c1ccccc1	13.9	17.6	-11.9
Cc1nc(SCC(=O)N2CC(C)OC(C)C2)nc(C)c1C (stereo not given)	1.1	25.8*	2.4
COc1ccccc1NC(=O)CCC(=O)O	-0.4	71.3*	-3.0
Cc1ccc(Cl)cc1NC(=O)CSC(N)=O	-19.4	39.0	21.5
CCCCC(c1nnnn1Cc1ccco1)N1CCN(C(=O)c2ccco2)CC1 (stereo not given)	9.1	39.5	-8.8
Cn1c(=O)c2c(nc(N3CCN(c4ccccc4)CC3)n2CCCc2ccccc2)n(C)c1=O	-4.4	11.0	3.7
C=CCNc1sc(C(=O)c2ccc(C)cc2)c(N)c1C#N	-7.9	10.2	7.8
O=S(=O)(N/N=C\c1cn(-c2ccccc2)nc1-c1ccccc1)c1ccccc1	4.0	30.0	-1.9
O=C(CSCc1ccc(F)cc1)N1CCN(c2ccccc2)CC1	3.6	79.5*	-1.5
CCn1c(SCC(=O)Nc2cc(C)on2)nnc1-c1ccco1	6.6	34.7*	-7.7
O=C(Nc1ccon1)c1ccc2c(c1)OCO2	-5.5	2.2	3.9
SMILES	LYP act	Measles CPE	LYP inh 2
CCOc1ccccc1NC(=O)CCC(=O)O	-12.5	17.3	9.8
COc1ccc(Cl)cc1NC(=S)NCCC(c1ccccc1)c1ccccc1	x	3.7	x
O=C(Nc1ncc(S(=O)(=O)c2ccc([N+](=O)[O-])cc2)s1)c1ccc2ccccc2c1	x	18.6	x
CC(=O)Nc1cc(C(=O)N2CCN(C)CC2)ccc1S(=O)(=O)c1ccc(C)cc1	1.1	21.0	-2.3
COc1ccc(C(=O)OCCNC(=O)c2c(Cl)nc3ccccn23)cc1	-9.5	6.5	7.8
O=C1C2CCCN2C(c2cccs2)N1c1ccc(Cl)cc1 (stereo not given)	-2.7	25.2*	0.5
COc1ccc(/C=N/n2c(N)c(S(=O)(=O)c3cccs3)c3nc4ccccc4nc32)cc1OC	9.8	32.4*	-7.2
COC(=O)c1nc(NC(=O)C(C)(C)C)n[nH]1	18.6	35.8*	-23.7
CCc1cc(C(=O)OC)c(NC(=O)C2CC(=O)NN2Cc2ccccc2)s1 (stereo not given)	5.4	23.0*	-1.5
CC(C)OC(=O)NC(c1ccccc1)C(Cl)(Cl)Cl (stereo not given)	x	5.7	x
Cn1c(=O)c2c(nc(SCC(=O)NCc3ccco3)n2C)n(C)c1=O	1.7	32.7*	-7.1
CN1CCN(c2ccc([N+](=O)[O-])cc2/C=N/NC(=O)c2cccc([N+](=O)[O-])c2)CC1	x	16.7	x
Cc1nnc(C)n1/N=C/c1cc(Br)cc(Br)c1O	-3.6	3.2	0.2
Cc1cc(C(=O)NCCCN2CCCC2=O)cs1	-7.5	9.1	4.8
COCCn1c(SCC(=O)Nc2nc(C)c(Cl)cc2Cl)nc2ccccc21	1.6	0.9	-3.1
